Laboratory results reported in PubChem BioAssay (NCI).
Values joined by “and” are separate entries in the source; they are usually repeats but may differ in a detail not shown here. Identical values can stand only once. This is part of a sample that, as a whole, favours compounds with a hit. Of some 83,000 tested, about 20% had one in any assay.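 Assay: single dose, 48 h. Readout: percent growth (0 = no net growth; negative = cell death). Active: <10.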 Active and inactive are the calls of the source.

Key:
Experiment in all cases: NCI-60 one-dose screen, 48 h (100 = growth as untreated, 0 = no growth, -100 = all killed)
Conditions in all cases: 10 µM unless noted
[1] = system: SR leukemia
[2] = system: RPMI-8226 leukemia
[3] = system: OVCAR-8 ovarian
[4] = system: OVCAR-5 ovarian
[5] = system: OVCAR-4 ovarian
[6] = system: SK-OV-3 ovarian
[7] = system: IGROV1 ovarian
[8] = system: OVCAR-3 ovarian
[9] = system: HS 578T breast
[10] = system: NCI/ADR-RES ovarian
[11] = system: T-47D breast
[12] = system: BT-549 breast
[13] = system: MDA-MB-435 melanoma
[14] = system: SW-620 colon
[15] = system: MCF7 breast
[16] = system: HCT-116 colon
[17] = system: HCC-2998 colon
[18] = system: KM12 colon

Measured: growth

CC(=O)OC[C@@]12Oc3c(cccc3-c3ccc(O)c4c3O[C@]3(COC(C)=O)C(=C4O)C(=O)C[C@H](C)[C@@H]3OC(C)=O)C(O)=C1C(=O)C[C@H](C)[C@@H]2OC(C)=O
inactive: [3] 15% | [4] 27.6% | [7] 26.9% | [8] 11.6% | [10] 24.7% | [13] 13% | [14] 17.8% | [16] 10.8% | [17] 23.7%
active: [1] -7.02% | [2] -27.1% | [5] 5.47% | [6] -1.41% | [9] -13.6% | [11] 4.37% | [12] -1.88% | [15] 5.84% | [18] 8.74%

Cc1cc(NS(=O)(=O)c2ccc(NC(=O)CSc3nc4ccccc4c(=O)n3-c3ccccc3)cc2)no1
inactive: [1] 97.9% | [2] 110% | [3] 102% | [4] 92.7% | [5] 102% | [6] 106% | [7] 97.6% | [8] 109% | [9] 93.3% | [10] 102% | [11] 90% | [12] 97.1% | [13] 98% | [14] 98.9% | [15] 91.4% | [16] 94.6% | [17] 96.9% | [18] 94.5%

CCOC(=O)c1cccc(NC2=C(Cl)C(=O)c3nc(C)ccc3C2=O)c1
inactive: [1] 37.1% | [2] 53.3% | [3] 97.8% | [4] 104% | [5] 53.7% | [6] 98% | [7] 17.3% | [8] 46.1% | [9] 111% | [10] 94.6% | [11] 56.4% | [12] 121% | [13] 108% | [14] 84.3% | [15] 76% | [16] 76.7% | [17] 122% | [18] 105%

CN1CCN(c2ccc(Nc3nc(NCCCNS(=O)(=O)c4ccccc4)c4sccc4n3)cc2)CC1
active: [1] 2.4%
inactive: [2] 14.6% | [3] 65.8% | [4] 78.3% | [5] 56.5% | [6] 122% | [7] 79.7% | [8] 74.3% | [9] 80.3% | [10] 86.4% | [11] 36.8% | [12] 62.1% | [13] 50.6% | [14] 52.5% | [15] 35.5% | [16] 16.7% | [17] 60.4% | [18] 73.3%

Cc1[nH]c(C(=O)Nc2ccc(C(=O)NCC3CCNCC3)cc2OC(C)C)c(Cl)c1Cl
inactive: [2] 42.3% | [3] 86.6% | [4] 84.9% | [5] 89.5% | [6] 97.3% | [7] 54.4% | [8] 85.6% | [9] 69.1% | [10] 100% | [11] 77.6% | [12] 92.6% | [13] 72.2% | [14] 33.6% | [16] 33.2% | [17] 55.3% | [18] 56%
active: [1] -0.735% | [15] -76.3%

CCOC(=O)c1ccc(NC2=CC(=O)C(C)=C(C)C2=O)cc1
inactive: [1] 50.3% | [2] 66.1% | [3] 83.7% | [4] 104% | [6] 92% | [7] 79.2% | [9] 94.1% | [10] 65.4% | [11] 43.2% | [12] 91.1% | [13] 44.2% | [14] 101% | [15] 62.7% | [16] 56.5% | [17] 101% | [18] 46.1%
active: [5] -63% | [8] 0.628%

CC1=C(C)C(=O)C(Nc2ccc(C)cc2)=C(Br)C1=O
inactive: [1] 43.6% | [2] 55.2% | [3] 92.7% | [4] 108% | [5] 75.6% | [6] 85.5% | [7] 94.5% | [8] 105% | [9] 96.7% | [10] 95.7% | [11] 15.7% | [12] 104% | [13] 103% | [14] 103% | [15] 76% | [16] 35.4% | [17] 104% | [18] 104%

O=C(CSc1nc2ccccc2c(=O)n1-c1ccc(Cl)cc1)N/N=C/c1ccc(Oc2ccc(Cl)cc2)cc1
inactive: [1] 32.9% | [2] 24.7% | [3] 13.4% | [4] 70.6% | [6] 33.8% | [7] 20.6% | [8] 87.3% | [9] 21.4% | [10] 15.7% | [11] 30.1% | [13] 25.1% | [15] 15.5% | [17] 20.3% | [18] 17.4%
active: [5] 1.7% | [12] -17.7% | [14] 2.62% | [16] -67.8%

COc1cc2oc(-c3cccc(NC(=O)[C@@H](N)C(C)C)c3)cc(=O)c2c(OC)c1OC
inactive: [1] 76.9% | [2] 88.2% | [3] 99% | [4] 103% | [5] 107% | [6] 104% | [7] 103% | [8] 108% | [9] 112% | [10] 107% | [11] 87.3% | [12] 104% | [13] 109% | [14] 105% | [15] 92.9% | [16] 98.6% | [17] 109% | [18] 101%

CN1c2ccccc2Sc2cc(/C=N/Nc3ccnc4cc(Cl)ccc34)ccc21
inactive: [2] 46.3% | [3] 60.5% | [4] 106% | [5] 94% | [6] 102% | [7] 104% | [8] 90.8% | [9] 105% | [10] 12.6% | [11] 87.4% | [12] 99% | [13] 62.9% | [14] 84.8% | [15] 49.4% | [16] 57.3% | [17] 110% | [18] 86.8%
active: [1] -1.36%

C#CCOc1cccc(/C(N)=N/C(N)=N/c2nc3ccccc3s2)c1
inactive: [1] 34.5% | [2] 83.2% | [3] 67.9% | [4] 111% | [5] 102% | [6] 133% | [7] 65.7% | [8] 104% | [9] 108% | [10] 59.1% | [11] 72.3% | [12] 91.7% | [13] 104% | [14] 105% | [15] 74.2% | [16] 80.4% | [17] 109% | [18] 78.7%

CCCCCCCCCC(=O)NC(C)(C)C(=O)N1CCC[C@H]1C(=O)N[C@@H](CC(C)C)C(=O)N[C@@](C)(CC)C(=O)N[C@@H](CCC(N)=O)C(=O)N[C@H](CCC(N)=O)C(=O)NC(C)(C)C(=O)NC(C)(C)C(=O)N[C@@H](CCC(N)=O)C(=O)N[C@H](CC(C)C)C(=O)N[C@H](CO)CC(C)C
-70.9% (active) and 19.4% (inactive): [6]
active: [1] -77.5% and 1.34% | [2] -67.5% and -26% | [3] -86.4% and -49.5% | [4] -97.7% and -82.4% | [7] -87% and 5.72% | [8] -23.8% | [9] -71.3% and -59% | [10] -83% and 0.971% | [11] -34.9% and -12.9% | [12] -84.8% and -76.9% | [13] -60.3% and -95.4% | [14] -83.6% and -50.6% | [15] -83.8% and -76.9% | [16] -67.5% and 1.05% | [17] -89.2% and -59.5% | [18] -89.6% and -89.8%
-20.8% (active) and 50.4% (inactive): [5]

C=C(C)[C@@H]1CC[C@]2(C(=O)N3CCN(C)CC3)CC[C@]3(C)[C@H](CC[C@@H]4[C@@]5(C)CC[C@H](OP(=O)(OCC)OCC)C(C)(C)[C@@H]5CC[C@]43C)[C@@H]12
inactive: [2] 35.2% | [3] 84.3% | [4] 105% | [5] 91.2% | [6] 104% | [7] 92.9% | [8] 100% | [9] 87.6% | [10] 82.4% | [11] 87.8% | [12] 93.9% | [13] 94.2% | [14] 82% | [15] 68.9% | [16] 24% | [17] 94.4% | [18] 94.4%
active: [1] -26.6%

COC(=O)CCSC1=C(C)C(=O)c2ccccc2C1=O
inactive: [1] 71% | [2] 45.3% | [3] 85.8% | [4] 104% | [5] 75.6% | [6] 97.7% | [7] 80.8% | [8] 69% | [9] 91.8% | [10] 83.5% | [11] 43.5% | [12] 88.8% | [13] 106% | [14] 96.3% | [15] 73.3% | [16] 91.5% | [17] 111% | [18] 82.7%
